Source: the supplement of paper PMC10849652
Targets with a hit are over-represented here; the source holds about 7,900 in all. About 0.6% of all pairs of compound and target were hits.

These targets were tested with CNc1nc(-c2ccc3c(N)n[nH]c3c2)cc(N2C[C@@H](C(=O)NC3CCCCC3)CC[C@H]2C)n1 (assay: log2 fold change, soluble protein after heating vs DMSO (PISA); higher = thermal stabilisation; K562 cells, 10 uM, 30 min; active = over 0.2 and 3.5 SD of the protein, either way, in both replicates (recomputed)).
How it was run: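 Quantification of soluble protein used TMTpro 16plex LC-MS/MS, with channel sums equalised. Samples were the supernatant after 21,000xg for 90 min of pooled aliquots from K562 cells (2×10^6 cells/mL) treated with 10 μM compound for 30 min, heated for 3 min over 48°C-58°C, and extracted in PBS with 0.5% NP-40 at 4°C. Values, from duplicates, describe thermal stability against control samples on a log2 fold-change scale.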

Sequence of UniProt A4D2B0 (A4D2B0 whole entry, looked up): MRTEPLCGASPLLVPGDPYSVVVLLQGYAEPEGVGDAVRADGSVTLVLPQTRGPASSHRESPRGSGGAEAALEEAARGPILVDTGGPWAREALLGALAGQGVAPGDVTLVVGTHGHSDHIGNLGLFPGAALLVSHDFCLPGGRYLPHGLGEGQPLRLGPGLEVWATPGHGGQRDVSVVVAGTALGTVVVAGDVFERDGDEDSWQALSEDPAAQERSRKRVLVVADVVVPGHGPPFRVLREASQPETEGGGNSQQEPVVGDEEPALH
Sequence of UniProt Q96G25 (Q96G25 whole entry, looked up): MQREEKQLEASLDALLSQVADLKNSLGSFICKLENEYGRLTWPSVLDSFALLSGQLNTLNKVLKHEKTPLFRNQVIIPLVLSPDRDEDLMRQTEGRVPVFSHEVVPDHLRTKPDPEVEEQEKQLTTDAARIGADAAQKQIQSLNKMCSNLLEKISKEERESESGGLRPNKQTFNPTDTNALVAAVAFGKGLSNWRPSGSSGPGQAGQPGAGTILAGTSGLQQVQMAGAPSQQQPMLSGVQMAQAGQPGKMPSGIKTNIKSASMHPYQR
Sequence of UniProt Q14680 (Q14680 whole entry, looked up): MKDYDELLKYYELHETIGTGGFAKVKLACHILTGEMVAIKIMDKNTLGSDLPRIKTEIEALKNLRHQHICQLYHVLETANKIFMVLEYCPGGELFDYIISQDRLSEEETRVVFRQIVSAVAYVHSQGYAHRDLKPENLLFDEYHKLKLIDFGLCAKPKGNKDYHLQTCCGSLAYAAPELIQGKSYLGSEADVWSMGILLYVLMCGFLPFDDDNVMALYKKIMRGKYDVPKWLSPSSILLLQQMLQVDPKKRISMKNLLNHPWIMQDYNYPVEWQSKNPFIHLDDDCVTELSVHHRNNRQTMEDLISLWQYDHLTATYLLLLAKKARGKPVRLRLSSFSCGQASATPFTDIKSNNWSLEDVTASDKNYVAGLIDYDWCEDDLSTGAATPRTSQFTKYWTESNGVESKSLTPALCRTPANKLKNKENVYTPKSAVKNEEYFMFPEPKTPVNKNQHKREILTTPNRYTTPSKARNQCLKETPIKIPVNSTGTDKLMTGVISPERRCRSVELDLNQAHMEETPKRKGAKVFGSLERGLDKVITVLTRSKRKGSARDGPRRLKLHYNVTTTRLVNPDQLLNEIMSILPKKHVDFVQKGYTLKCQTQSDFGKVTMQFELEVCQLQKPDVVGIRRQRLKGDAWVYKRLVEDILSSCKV
Sequence of UniProt Q9Y2E5 (Q9Y2E5 whole entry, looked up): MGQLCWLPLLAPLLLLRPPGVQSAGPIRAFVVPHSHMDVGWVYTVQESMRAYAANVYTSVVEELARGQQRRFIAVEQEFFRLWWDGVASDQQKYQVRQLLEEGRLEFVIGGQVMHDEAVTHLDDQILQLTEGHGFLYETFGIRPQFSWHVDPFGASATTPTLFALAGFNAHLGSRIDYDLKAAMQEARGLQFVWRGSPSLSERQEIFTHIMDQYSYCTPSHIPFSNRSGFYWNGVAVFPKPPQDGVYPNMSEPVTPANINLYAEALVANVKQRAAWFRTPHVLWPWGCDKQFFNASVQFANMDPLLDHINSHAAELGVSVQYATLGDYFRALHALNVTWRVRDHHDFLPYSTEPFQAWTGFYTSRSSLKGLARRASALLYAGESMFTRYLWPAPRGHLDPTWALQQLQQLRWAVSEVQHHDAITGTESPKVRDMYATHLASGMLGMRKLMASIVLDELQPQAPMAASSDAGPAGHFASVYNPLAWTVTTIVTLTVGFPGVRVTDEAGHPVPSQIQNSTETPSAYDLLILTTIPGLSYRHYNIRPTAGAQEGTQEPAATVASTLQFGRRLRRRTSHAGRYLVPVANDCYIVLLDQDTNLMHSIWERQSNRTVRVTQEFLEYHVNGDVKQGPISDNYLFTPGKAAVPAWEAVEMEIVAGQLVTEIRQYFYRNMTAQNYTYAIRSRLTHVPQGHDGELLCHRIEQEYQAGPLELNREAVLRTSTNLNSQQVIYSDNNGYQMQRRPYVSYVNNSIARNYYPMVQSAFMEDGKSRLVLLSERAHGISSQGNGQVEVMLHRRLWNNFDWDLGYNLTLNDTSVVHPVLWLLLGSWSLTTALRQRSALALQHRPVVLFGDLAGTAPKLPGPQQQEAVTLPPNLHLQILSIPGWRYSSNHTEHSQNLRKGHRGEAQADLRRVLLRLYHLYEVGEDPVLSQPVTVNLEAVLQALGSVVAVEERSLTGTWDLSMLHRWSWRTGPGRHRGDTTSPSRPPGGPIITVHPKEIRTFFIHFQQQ
Sequence of UniProt P51884 (P51884 whole entry, looked up): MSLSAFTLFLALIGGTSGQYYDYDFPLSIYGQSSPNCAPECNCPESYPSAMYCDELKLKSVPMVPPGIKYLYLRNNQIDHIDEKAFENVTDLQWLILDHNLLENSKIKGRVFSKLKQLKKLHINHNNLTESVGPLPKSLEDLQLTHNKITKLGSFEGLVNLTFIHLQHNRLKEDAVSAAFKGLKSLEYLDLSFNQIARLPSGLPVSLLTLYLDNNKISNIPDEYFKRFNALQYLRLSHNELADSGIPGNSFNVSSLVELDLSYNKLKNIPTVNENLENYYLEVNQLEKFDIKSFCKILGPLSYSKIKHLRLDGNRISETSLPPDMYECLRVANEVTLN
Sequence of UniProt O95279 (O95279 whole entry, looked up): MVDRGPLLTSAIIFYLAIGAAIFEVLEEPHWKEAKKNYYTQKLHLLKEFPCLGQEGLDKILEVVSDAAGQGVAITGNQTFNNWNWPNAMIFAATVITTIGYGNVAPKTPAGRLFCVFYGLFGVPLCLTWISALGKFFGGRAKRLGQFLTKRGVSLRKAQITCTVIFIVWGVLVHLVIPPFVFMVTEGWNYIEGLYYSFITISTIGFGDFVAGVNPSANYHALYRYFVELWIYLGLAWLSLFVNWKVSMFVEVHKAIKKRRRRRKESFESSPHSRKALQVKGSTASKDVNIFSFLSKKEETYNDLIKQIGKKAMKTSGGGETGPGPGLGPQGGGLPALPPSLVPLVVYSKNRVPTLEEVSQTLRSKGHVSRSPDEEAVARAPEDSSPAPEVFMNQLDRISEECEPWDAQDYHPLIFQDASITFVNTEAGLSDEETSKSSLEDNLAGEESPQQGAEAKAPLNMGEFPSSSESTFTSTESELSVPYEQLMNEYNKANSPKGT
Sequence of UniProt Q96PV6 (Q96PV6 whole entry, looked up): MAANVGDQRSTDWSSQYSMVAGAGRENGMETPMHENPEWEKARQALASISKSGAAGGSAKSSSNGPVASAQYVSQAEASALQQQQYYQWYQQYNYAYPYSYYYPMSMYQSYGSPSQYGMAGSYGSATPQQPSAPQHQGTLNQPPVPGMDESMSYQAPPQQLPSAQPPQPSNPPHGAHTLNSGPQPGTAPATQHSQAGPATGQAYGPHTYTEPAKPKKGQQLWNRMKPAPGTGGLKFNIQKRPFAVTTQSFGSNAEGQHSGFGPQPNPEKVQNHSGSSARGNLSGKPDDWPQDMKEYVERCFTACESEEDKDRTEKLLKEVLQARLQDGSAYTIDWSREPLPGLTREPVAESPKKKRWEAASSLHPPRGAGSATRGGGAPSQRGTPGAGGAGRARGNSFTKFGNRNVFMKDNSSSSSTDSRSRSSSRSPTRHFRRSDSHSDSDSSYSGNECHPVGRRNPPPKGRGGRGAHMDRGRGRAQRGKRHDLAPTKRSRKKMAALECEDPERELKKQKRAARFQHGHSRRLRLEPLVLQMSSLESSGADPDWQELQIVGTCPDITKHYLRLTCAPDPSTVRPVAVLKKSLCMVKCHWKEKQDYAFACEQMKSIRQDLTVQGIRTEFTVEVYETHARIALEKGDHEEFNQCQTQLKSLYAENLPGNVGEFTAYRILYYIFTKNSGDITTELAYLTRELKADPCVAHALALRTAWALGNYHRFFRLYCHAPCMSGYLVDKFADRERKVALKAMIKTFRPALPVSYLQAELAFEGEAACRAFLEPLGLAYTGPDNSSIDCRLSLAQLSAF
Sequence of UniProt Q96LU5 (Q96LU5 whole entry, looked up): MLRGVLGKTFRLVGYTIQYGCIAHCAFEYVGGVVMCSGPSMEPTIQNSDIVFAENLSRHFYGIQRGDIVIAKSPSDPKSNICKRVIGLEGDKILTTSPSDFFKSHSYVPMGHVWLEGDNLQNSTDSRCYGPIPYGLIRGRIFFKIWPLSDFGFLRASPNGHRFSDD
Sequence of UniProt Q16539 (Q16539 whole entry, looked up): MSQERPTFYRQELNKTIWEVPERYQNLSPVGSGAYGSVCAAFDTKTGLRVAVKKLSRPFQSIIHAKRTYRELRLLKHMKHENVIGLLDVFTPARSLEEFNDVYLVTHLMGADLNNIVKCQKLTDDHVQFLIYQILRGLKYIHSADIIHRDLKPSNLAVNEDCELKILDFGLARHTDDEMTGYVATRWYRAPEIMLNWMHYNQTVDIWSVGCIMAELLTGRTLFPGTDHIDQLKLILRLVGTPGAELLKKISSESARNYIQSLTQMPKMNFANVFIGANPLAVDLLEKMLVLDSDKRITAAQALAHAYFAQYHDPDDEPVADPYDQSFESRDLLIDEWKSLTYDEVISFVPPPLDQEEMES
Sequence of UniProt Q6UWB1 (Q6UWB1 whole entry, looked up): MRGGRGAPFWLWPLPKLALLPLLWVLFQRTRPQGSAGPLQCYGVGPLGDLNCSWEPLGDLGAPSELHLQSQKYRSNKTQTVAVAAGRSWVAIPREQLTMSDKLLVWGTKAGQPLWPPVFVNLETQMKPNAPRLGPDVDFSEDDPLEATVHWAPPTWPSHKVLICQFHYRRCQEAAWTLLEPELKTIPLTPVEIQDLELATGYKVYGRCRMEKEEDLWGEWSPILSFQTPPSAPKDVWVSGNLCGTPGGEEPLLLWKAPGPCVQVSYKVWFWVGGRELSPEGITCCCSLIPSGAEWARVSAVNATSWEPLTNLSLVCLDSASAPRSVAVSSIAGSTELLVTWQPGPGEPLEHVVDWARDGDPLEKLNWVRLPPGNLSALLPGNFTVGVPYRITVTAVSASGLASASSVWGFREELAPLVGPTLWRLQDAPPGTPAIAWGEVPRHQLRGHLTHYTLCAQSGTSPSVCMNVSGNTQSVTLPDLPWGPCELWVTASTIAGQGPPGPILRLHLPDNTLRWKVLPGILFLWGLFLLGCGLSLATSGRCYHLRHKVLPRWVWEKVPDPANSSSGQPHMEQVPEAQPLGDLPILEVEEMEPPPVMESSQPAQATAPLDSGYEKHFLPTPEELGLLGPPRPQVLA

log2 fold change, inactive:
MAPK14 (UniProt Q16539) -0.03
ITM2B (UniProt Q9Y287) 0.091
METAP1D (UniProt Q6UB28) 0.04
IL27RA (UniProt Q6UWB1) 0.065
LPGAT1 (UniProt Q92604) -0.187
MED12 isoform 2 (UniProt Q93074) 0.102
KMT2C isoform 3 (UniProt Q8NEZ4) -0.046
LUM (UniProt P51884) 0.014
LRBA, A0A494BZW2 -0.008
IMMP1L (UniProt Q96LU5) -0.102
KIF3B (UniProt O15066) -0.063
MED8 isoform 2 (UniProt Q96G25) -0.131
MFSD8 (UniProt Q8NHS3) -0.053
MED22 (UniProt Q15528) 0.044
MARK2 (UniProt E9PC69) 0.037
MBLAC1 (UniProt A4D2B0) -0.005
MAGEA8 (UniProt P43361) -0.092
MAP4K4 isoform 6 (UniProt O95819) -0.186
MELK (UniProt Q14680) 0.196
MAN2B2 (UniProt Q9Y2E5) 0.007
MFSD11 (UniProt O43934) -0.127
LENG8 (UniProt Q96PV6) 0.133

log2 fold change, active:
KCNK5 (UniProt O95279) -1.08
